Screens from PubChem.
A selection: hits, their analogues and other compounds. The true share with any hit is near 1.7%.
F508del corr = F508del CFTR correction, initial screen, CFBE line, single point; 350,000 compounds, 0.36% hits; CFBE cells, YFP halide quenching; stimulated with forskolin plus potentiator P3; % fluorescence drop versus neutral controls; activity (quench increase), % at 7.58 µM;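 active means mean added fluorescence quench of at least 8% versus neutral control, with both replicates also reaching 8%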;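 further: cells transiently co-express mutant CFTR-F508del with the halide-sensitive YFP; corrector assay measuring rescue of mutant channel to the surface after 24 h compound exposure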
Vif inh = HIV Vif self-association inhibitors, primary screen, imaging, HEK293T, single point | HEK293T cells, Vif self-association by quenched fluorescence, 24 h | inhibition, % at 7.49 µM | 340,000 compounds, 0.35% hits; in the data active means inhibition above about 50%, passing the limit was not always enough
FGF22 binding = binders of human FGF22 protein, primary screen, FGF22 synaptogenesis inhibitor project, biophysical, thermal shift, single point; activity (Tm shift, normalised), % at 9.99 µM; AID 651658, 2012; recombinant FGF22 thermal shift, SYPRO orange fluorescence; percent of sucrose octasulfate shift, DMSO zero; Fibroblast growth factor 22 (Homo sapiens), Q9HCT0; 340,000 compounds, 1.5% hits;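 active means mean Tm shift, scaled 0 neutral to 100 positive control, at about 1.3% or above, every replicate too, limit read from the data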
Target sequence (Q9HCT0 whole entry, looked up): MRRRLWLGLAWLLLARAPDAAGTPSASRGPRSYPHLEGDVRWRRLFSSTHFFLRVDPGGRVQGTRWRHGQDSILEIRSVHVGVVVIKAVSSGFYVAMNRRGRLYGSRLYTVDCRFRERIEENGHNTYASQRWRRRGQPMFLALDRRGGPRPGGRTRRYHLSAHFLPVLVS
* marks the source's active call; other numbers are inactive results.

Cc1ccc(NCC(=O)c2ccc([N+](=O)[O-])cc2)cc1 was read as Vif inh 0.
For C[C@H]1CN([C@@H](C)CO)C(=O)c2cccc(NC(=O)C3CCOCC3)c2O[C@H]1CN(C)C(=O)NC1CCCCC1 the results were F508del corr 0 and FGF22 binding 0.
`COc1ccc(/C=C/C(=O)Nc2cc(S(=O)(=O)N3CCOCC3)ccc2N2CCCC2)cc1OC` gave F508del corr 5, Vif inh -4 and FGF22 binding 43*.
`CCc1nnc(NS(=O)(=O)c2ccc(NC(=S)NC(=O)/C=C/c3ccc(F)cc3)cc2)s1` gave F508del corr -2 and Vif inh -5.
For CCNC(=O)C[C@@H]1CC[C@@H](NS(=O)(=O)c2ccc(C)cc2)[C@H](CO)O1 the results were F508del corr 1 and FGF22 binding 0.
For Cc1nnc(NC(=O)c2ccc(S(=O)(=O)N3CC(C)OC(C)C3)cc2)o1 (configuration not stated) the results were F508del corr 0, Vif inh 5 and FGF22 binding 0.
For COCCNC(=S)N(Cc1cc2cc(C)ccc2n2nnnc12)C1CCCC1 the results were F508del corr 0, Vif inh -4 and FGF22 binding 43*.
`O=C(c1ccc2c(c1)OCO2)N1CC(=O)N2[C@H](C1)[C@@H](c1ccc(C#CCC3CCCC3)cc1)[C@@H]2CO` gave F508del corr 2 and FGF22 binding -1.
For Cc1ccc(O)c(NC(=O)c2noc3c2CCc2ccccc2-3)c1 the results were F508del corr 2, Vif inh -1 and FGF22 binding 43*.
O=C(Nc1ccccc1)N1C[C@H]2[C@@H](c3ccccc31)[C@H](CO)N2C(=O)c1ccccn1 was read as F508del corr 11* and FGF22 binding -1.
`CSc1nc2ccccc2cc1/C=C(\C#N)c1cccc(Cl)c1` gave Vif inh 63*.
Screening COc1ccc(/C=N/NC(=O)c2ccc(CSc3nncn3C)cc2)cc1OC returned F508del corr -3, Vif inh -1 and FGF22 binding 0.
For COc1ccc(-c2cn(CC[C@H]3CC[C@@H](NC(=O)Cc4ccccn4)[C@H](CO)O3)nn2)cc1 the results were F508del corr 0 and FGF22 binding 0.
Screening O=C(C[C@H]1CC[C@H](NC(=O)C2CCOCC2)[C@H](CO)O1)NCc1ccccc1Cl returned F508del corr -2 and FGF22 binding 0.
Screening CC1(C)COC2(OC1)C(=O)N(CN1CCOCC1)c1ccccc12 returned F508del corr 1, Vif inh -3 and FGF22 binding 43*.
`CC1CN(C(=O)C(C)N2CCN(c3cccc(Cl)c3)CC2)CC(C)O1` (configuration not stated) gave F508del corr -1, Vif inh 2 and FGF22 binding 0.
For COc1ccc(S(=O)(=O)N2CCOCC2)cc1NC(=O)CSc1ccccc1 the results were F508del corr 4, Vif inh 3 and FGF22 binding 0.
For O=C(NCCc1cccs1)c1ccc(CS(=O)Cc2cccc(Cl)c2)o1 (configuration not stated) the results were F508del corr -2, Vif inh -6 and FGF22 binding 43*.
`COc1ccc(CN=Cc2c(C(F)(F)F)[nH][nH]c2=O)cc1` gave Vif inh 2.
Screening CCC(=O)N1CCCCN2[C@H](CO)[C@H](c3ccc(/C=C/c4ccccc4)cc3)[C@H]2C1 returned F508del corr -4 and FGF22 binding 0.
For COc1ccccc1CNC(=O)Cn1cnnn1 the results were F508del corr 12*, Vif inh -10 and FGF22 binding 0.
`CN1CCC(NC(=O)NC2CCCCC2)CC1` gave F508del corr 3, Vif inh -6 and FGF22 binding 0.
`Cc1cc(C)cc(NC(=S)NCc2cccnc2)c1` gave Vif inh 1 and FGF22 binding 0.
For Cc1oc(-c2cc(F)ccc2F)nc1CN1CCN(C)C(=O)[C@@H]1C the results were F508del corr 0, Vif inh -5 and FGF22 binding 43*.
`C[C@@H]1CN([C@@H](C)CO)C(=O)c2cc(C#Cc3ccccc3F)cnc2O[C@H]1CN(C)C(=O)C1CCC1` gave F508del corr -2 and FGF22 binding 0.
For O=C1Nc2ccccc2N(O)N1c1ccc(Cl)cc1 the results were Vif inh -4 and FGF22 binding 0.
C/C(=N\NC(=O)c1ccc(F)cc1)c1cccc(NC(=O)c2cccc(F)c2)c1 was read as F508del corr 1, Vif inh 0 and FGF22 binding 0.
Screening CCOc1ccc(NC(=O)c2sc(NC(C)=O)c(C(=O)OC)c2C)cc1 returned F508del corr -2, Vif inh 2 and FGF22 binding 43*.
For COc1ccccc1CNC(=O)CSc1ccc(Br)cc1 the results were Vif inh 1.
For O=C(Nc1ccccc1F)N[C@H]1C=C[C@@H](CC(=O)N2CCCCC2)O[C@H]1CO the results were F508del corr 2 and FGF22 binding 0.
NC(=O)Nc1ccc(C(=O)OCC(=O)c2c[nH]c3ccccc23)cc1 was read as F508del corr -1, Vif inh -24 and FGF22 binding 44*.
CCOC(=O)c1sc(NC(C)=O)cc1C was read as F508del corr 4, Vif inh 5 and FGF22 binding 0.
COc1ccc(NC(=O)NCc2ccco2)cc1OC was read as F508del corr -5, Vif inh 3 and FGF22 binding 44*.
`O=C(NCc1nnc2c3ccccc3c(-c3ccccc3)nn12)c1ccccc1Cl` gave F508del corr -1, Vif inh 9 and FGF22 binding 44*.
Screening C[C@@H]1CN([C@H](C)CO)S(=O)(=O)c2ccc(C3=CCCC3)cc2O[C@H]1CN(C)Cc1cccnc1 returned F508del corr 2 and FGF22 binding 0.
CCS(=O)(=O)N1CCCCN2[C@H](CO)[C@H](c3ccc(-c4ccccc4)cc3)[C@@H]2C1 was read as F508del corr 0 and FGF22 binding 0.
Screening O=c1oc(-c2ccc(O)c(O)c2)cc2cccc(O)c12 returned F508del corr -1, Vif inh -1 and FGF22 binding 0.
`Cc1cc(NS(=O)(=O)c2ccc(NC(=O)c3ccc([N+](=O)[O-])s3)cc2)nc(C)n1` gave F508del corr 4, Vif inh -5 and FGF22 binding 0.
Screening CCN(C(=O)COC(=O)c1ccccc1O)c1nc2ccccc2s1 returned F508del corr 0, Vif inh 11 and FGF22 binding 43*.
CN(C)C(=O)c1cccc(-c2ccc([C@H]3[C@H]4CN(C(=O)C5CCC5)CC(=O)N4[C@H]3CO)cc2)c1 was read as F508del corr -1.
